About 83,000 compounds went through this panel and 20% of them were active in at least one assay; those are over-represented in the sample as a whole.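 For each line, cells grew in 96-well plates with the test compound present at a single concentration for 48 hours.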 A number with no mark means an inactive call. Calls of active or inactive are those of the source. The calls were made as follows: active = growth percent below 10; inactive = the rest.

Here are results for 14 compounds from PubChem BioAssay (NCI).

Holding throughout (assay): NCI-60 one-dose screen, 48 h (100 = growth as untreated, 0 = no growth, -100 = all killed)
Holding throughout (details): 10 µM unless noted

Assay [1] has as its system NCI-H23 lung.
The test system of assay [2] is NCI-H226 lung.
The test system of assay [3] is NCI-H322M lung.
For assay [4], the system named is HOP-62 NSCLC.
In assay [5] the test system is NCI-H460 lung.
The subject of assay [6] is HOP-92 NSCLC.
In assay [7] the test system is NCI-H522 lung.
The test system of assay [8] is A549/ATCC NSCLC.
For assay [9], the system named is 786-0 renal.
In assay [10] the test system is COLO 205 colon.

In the case of `CCN(CC)c1ccnc(CNCCSC(c2ccccc2)(c2ccccc2)c2ccc(OC)cc2)c1`, the growth in [1] was -41.8% (active); in [2], -7.73% (active); in assay [3], 21.8%; in [4] it was -10.2% (active); in assay [5] it was -87.3% (active); in assay [6], -30% (active). The growth is -67.8% (active) in assay [7], 2.36% (active) in assay [8], -50.8% (active) in assay [9] and -74% (active) in assay [10].
In the case of `O=C1NC(=O)/C(=C/c2ccccc2OCc2cc3ccccc3nc2Cl)S1`, the growth in assay [1] was 68.8%; in [2], 75.4%; in [3], 79.4%; in assay [4] it was 33.6%; in assay [5] it was 91.9%; in assay [6] it was 56.8%. For the same compound, the growth in [7] was 79.1%; in assay [8] it was 76.9%; in [9] it was 78.2%; in assay [10] it was 117%.
Consider `Clc1ccc(-c2ccc(OCCCN3CCN(c4ccncc4)CC3)cc2)cc1`, for which the growth in assay [1] was 50.7%; in assay [2], 62.5%; in [3] it was 91%; in assay [4], 54.3%; in assay [5], -6.61% (active); in assay [6] it was 15.9%. In addition, the growth in assay [7] was 67.8%; in assay [8], 59.1%; in [9] it was 56.4%; in assay [10] it was -77.8% (active).
For `COc1ccc([C@H](C)Nc2nc(Cl)nc3ccccc23)cc1`, the growth in [1] is 23.2%; in assay [2] it was 58.9%; in assay [3], 86%; in assay [4], 43.6%; in assay [5], 60.8%; in assay [6] it was 46.1%. The growth in assay [7] was -0.556% (active); in assay [8], 70.2%; in assay [9], 84.8%; in [10], 90.3%.
`Cc1cc(C)cc(C(=O)Nc2cccc(-c3cn(-c4ccc(S(N)(=O)=O)cc4)nn3)c2)c1`: the growth in assay [1] is 0.645% (active); in assay [2], 15.9%; in [3] it was 68.5%; in assay [4], -18.3% (active); in [5], 41.4%; in assay [6], -56.2% (active). Also, the growth in assay [7] was 61.7%; in assay [8], 62.2%; in assay [9], -66.3% (active); in assay [10] it was 141%.
In the case of `O=c1[nH]n(C(=S)N/N=C/c2ccccc2Cl)c(=O)c2ccccc12`, the growth in assay [1] was -43.6% (active); in assay [2], -19.9% (active); in assay [3], 5.29% (active); in assay [4], -2.31% (active); in assay [5] it was 14.5%; in [6], -0.742% (active). For the same compound, the growth in assay [7] is -61.7% (active); in assay [8], 7.02% (active); in assay [9] it was 12.9%; in assay [10], -60.9% (active).
As for `O=C1c2c(c3c4cc(F)ccc4oc3c3[nH]c4ccc(Br)cc4c23)C(=O)N1O`, the growth is 7.64% (active) in [1]; 61.8% in assay [2]; 79.4% in assay [3]; 19.4% in [4]; 5.53% (active) in assay [5]; -39.4% (active) in assay [6]. Besides, the growth in [7] is -18% (active); in assay [8] it was 69.2%; in [9], 15.5%; in assay [10], 67.9%.
In the case of `C=CC[N+](C)(C)CCn1c2ccccc2c2nc3cc(C)c(C)cc3nc21`, the growth was 70.5% in [1]; 92.5% in [2]; 102% in [3]; 96.3% in assay [4]; 104% in [5]; 111% in [6]. Further, the growth was 51.5% in [7], 106% in assay [8], 89% in assay [9] and 88.6% in assay [10].
On to `C=C1CC[C@@H]2[C@]3(C)COC(c4cn[nH]c4-c4ccc(C)cc4)O[C@@H]3CC[C@@]2(C)[C@@H]1C/C=C1/C(=O)OCC1O` (stereo not given in full), for which the growth in assay [1] is -8.25% (active); in assay [2], -65.3% (active); in assay [3], 79.9%; in assay [4], 27.4%; in assay [5] it was 67%; in assay [6], -9.12% (active). The growth in assay [7] was -58.4% (active); in assay [8] it was 41.5%; in [9], -64% (active); in assay [10], 12.8%.
Take `O=C(NNc1nc2cc(F)ccc2n2c(C(=O)N3CCN(C4CC4)CC3)ccc12)c1ncccn1`: the growth in [1] was 38.4%; in assay [2], 11.4%; in [3] it was 29.9%; in assay [4], 20%; in assay [5] it was 8.44% (active); in [6], 69.2%. Further, the growth in assay [7] was 67.1%; in assay [8] it was 24.5%; in assay [9], -9.79% (active); in assay [10], 7.77% (active).
With `CCOC(=O)COc1c(OC)c(OC)cc2oc(-c3cccc(C(=O)Nc4ccc(Cl)cc4)c3)cc(=O)c12`, the growth in [1] was 62.9%; in assay [2], 76.2%; in assay [3], 108%; in assay [4], 54.9%; in assay [5], 83.5%; in assay [6], 52.6%. Besides, the growth was 46% in [7], 77% in [8], 49.5% in assay [9] and 39.8% in assay [10].
Regarding `C=C1CCC2C3(C)COC(c4ccc(F)cc4)OC3CCC2(C)C1C/C=C1/C(=O)OCC1O` (stereo not given), the growth in [1] is -40.3% (active); in [2], -8.14% (active); in assay [3], 27%; in [4] it was -3.79% (active); in assay [5] it was -39% (active); in assay [6], -43.7% (active). Moreover, the growth in assay [7] is -80.7% (active); in [8], 9.65% (active); in assay [9] it was -89.2% (active); in [10], -50.6% (active).
With `N#Cc1ccc(C(=O)Nn2c(N)cc3ccccc3c2=O)cc1`, the growth in assay [1] is 93.8%; in assay [2], 84.4%; in assay [3], 94.7%; in assay [4] it was 99.3%; in [5] it was 80.3%; in assay [6], 88.2%. The growth in assay [7] is 95%; in assay [8], 94.4%; in assay [9] it was 98.3%; in [10], 112%.
Turning to `O=C(Nc1cccc(-n2cnc3cc(-c4ccc(O)cc4)ccc32)c1)C1CC1`, the growth is 40.1% in assay [1]; 13.8% in assay [2]; 48% in assay [3]; 44.7% in assay [4]; 7.41% (active) in assay [5]; 125% in [6]. Further, the growth is 5.82% (active) in assay [7], 27.4% in assay [8], 25.8% in assay [9] and 34.2% in assay [10].
